Assay results published in PubChem BioAssay.
Unmarked numbers belong to inactive results. For some assays here: Results with a measured potency or affinity are listed apart. Activity calls are given as the source filed them. Unless noted, how the calls were made is not given here.

Key:
[1] = antimalarial activity against Dd2 strain (AID 2302;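 active means growth inhibition above 50% at the single 2 µM test dose, taken to imply half-maximal potency below 2 µM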;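 further: 0% = DMSO untreated growth and 100% = chloroquine plus artemisinin killed control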); conditions: P. falciparum Dd2 in RBCs, LDH growth readout, 72 h; at 2 µM; hits give high values
[2] = HepG2 cytotoxicity, primary screen, cytotoxicity control for P. falciparum antimalarial project, cell-based, ATP luminescence (AID 2303;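 active means inhibition above 50%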;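 further: 0% = DMSO wells and 100% = digitonin-killed cells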); conditions: HepG2 viability, 24-48 h, at 10 µM, hits give high values
[3] = target: L-lactate dehydrogenase (Plasmodium falciparum (isolate CDC / Honduras)) (UniProt Q27743); assay: PfLDH activity inhibition – cell lysate, 3D7 strain, counter-screen for P. falciparum growth inhibition project (AID 2304);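 further: 0% = vehicle and 100% = reference inhibitor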; conditions: P. falciparum 3D7 crude extract, LDH APAD/NBT absorbance; at 2 µM; hits give high values
[4] = inhibition of 3D7 malaria parasite growth – strain 3D7 (AID 2306);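 further: 0% = DMSO wells and 100% = chloroquine plus artemisinin control wells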; conditions: P. falciparum 3D7 erythrocytic growth, LDH absorbance, 72 h; at 2 µM; hits give high values
[5] = target: Calcium-dependent protein kinase 1 (Plasmodium falciparum (isolate 3D7)) (UniProt P62344); assay: PfCDPK1 kinase inhibitors, biochemical, TCAMS library (AID 1159585; cut-off not given, nearly all actives have IC50 up to about 0.98 µM;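 further: inhibitors leave more ATP so luminescence rises with inhibition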); conditions: recombinant PfCDPK1, Kinase-Glo ATP depletion luminescence
[6] = target: Plasmodium falciparum protein kinase 6 (PK6, PF3D7_1337100) (UniProt Q8IDW1); assay: PfPK6 kinase inhibitors, biochemical, TCAMS library (AID 1159586); conditions: recombinant PfPK6, Kinase-Glo ATP depletion luminescence
[7] = target: Protein kinase 7 (PK7), Plasmodium falciparum 3D7 (PF3D7_0213400) (UniProt Q7YTF7); assay: inhibition of Plasmodium PK7 catalytic activity – biochemical, TCAMS antimalarial set, Kinase-Glo luminescence (AID 1159587); conditions: recombinant PfPK7, Kinase-Glo ATP depletion luminescence
[8] = target: Calcium-dependent protein kinase 4 (Plasmodium falciparum (isolate 3D7)) (UniProt Q8IBS5); assay: PfCDPK4 kinase inhibitors, biochemical, TCAMS library (AID 1159588; cut-off not given, nearly all actives have IC50 up to about 0.91 µM); conditions: recombinant PfCDPK4, Kinase-Glo ATP depletion luminescence
Chain of Calcium-dependent protein kinase 4 (Plasmodium falciparum (isolate 3D7)) (Q8IBS5 whole entry, looked up): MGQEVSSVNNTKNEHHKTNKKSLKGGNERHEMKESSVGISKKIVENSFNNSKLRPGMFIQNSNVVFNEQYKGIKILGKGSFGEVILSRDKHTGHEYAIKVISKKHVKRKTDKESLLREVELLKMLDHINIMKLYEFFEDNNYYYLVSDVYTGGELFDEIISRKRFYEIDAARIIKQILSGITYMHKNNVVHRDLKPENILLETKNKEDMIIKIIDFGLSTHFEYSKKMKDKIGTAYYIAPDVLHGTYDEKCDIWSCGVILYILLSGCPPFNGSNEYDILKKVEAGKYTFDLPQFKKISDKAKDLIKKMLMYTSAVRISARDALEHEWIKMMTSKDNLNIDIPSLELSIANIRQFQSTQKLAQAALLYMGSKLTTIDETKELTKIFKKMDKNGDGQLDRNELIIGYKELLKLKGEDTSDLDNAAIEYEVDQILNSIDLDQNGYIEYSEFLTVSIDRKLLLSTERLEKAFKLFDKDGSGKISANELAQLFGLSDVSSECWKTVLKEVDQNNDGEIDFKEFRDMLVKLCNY

Chain of Plasmodium falciparum protein kinase 6 (PK6, PF3D7_1337100) (Q8IDW1 1-305): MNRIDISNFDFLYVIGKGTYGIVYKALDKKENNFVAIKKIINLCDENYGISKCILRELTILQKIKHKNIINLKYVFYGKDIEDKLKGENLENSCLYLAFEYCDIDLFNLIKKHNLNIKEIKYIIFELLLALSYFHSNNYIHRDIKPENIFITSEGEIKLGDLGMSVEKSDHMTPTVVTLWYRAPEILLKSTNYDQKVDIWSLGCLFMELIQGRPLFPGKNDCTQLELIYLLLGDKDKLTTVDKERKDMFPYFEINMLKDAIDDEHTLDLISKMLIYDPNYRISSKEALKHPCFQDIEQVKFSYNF
Chain of Protein kinase 7 (PK7), Plasmodium falciparum 3D7 (PF3D7_0213400) (Q7YTF7 1-343): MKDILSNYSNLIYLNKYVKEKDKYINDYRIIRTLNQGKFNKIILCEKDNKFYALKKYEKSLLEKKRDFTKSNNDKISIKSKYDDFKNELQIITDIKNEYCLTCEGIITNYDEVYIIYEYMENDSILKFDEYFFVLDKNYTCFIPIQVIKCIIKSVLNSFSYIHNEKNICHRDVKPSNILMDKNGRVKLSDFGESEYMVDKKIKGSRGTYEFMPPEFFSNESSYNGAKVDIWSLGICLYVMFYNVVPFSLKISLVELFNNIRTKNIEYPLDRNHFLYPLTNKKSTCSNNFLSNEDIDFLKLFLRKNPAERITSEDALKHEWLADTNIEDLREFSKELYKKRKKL
Chain of Calcium-dependent protein kinase 1 (Plasmodium falciparum (isolate 3D7)) (P62344 whole entry, looked up): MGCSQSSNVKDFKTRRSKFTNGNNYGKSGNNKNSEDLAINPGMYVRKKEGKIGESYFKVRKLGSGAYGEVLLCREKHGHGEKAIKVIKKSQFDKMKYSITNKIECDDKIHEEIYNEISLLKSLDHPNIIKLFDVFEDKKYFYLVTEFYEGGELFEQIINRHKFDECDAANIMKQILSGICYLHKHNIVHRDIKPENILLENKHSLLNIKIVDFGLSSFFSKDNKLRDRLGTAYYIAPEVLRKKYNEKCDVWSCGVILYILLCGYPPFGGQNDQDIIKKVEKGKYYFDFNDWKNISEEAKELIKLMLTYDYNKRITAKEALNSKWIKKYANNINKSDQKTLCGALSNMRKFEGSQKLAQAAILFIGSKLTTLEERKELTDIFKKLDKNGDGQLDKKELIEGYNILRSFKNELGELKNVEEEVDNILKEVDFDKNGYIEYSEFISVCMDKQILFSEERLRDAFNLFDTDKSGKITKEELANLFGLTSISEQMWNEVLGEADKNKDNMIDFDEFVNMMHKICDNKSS
Chain of L-lactate dehydrogenase (Plasmodium falciparum (isolate CDC / Honduras)) (Q27743 whole entry, looked up): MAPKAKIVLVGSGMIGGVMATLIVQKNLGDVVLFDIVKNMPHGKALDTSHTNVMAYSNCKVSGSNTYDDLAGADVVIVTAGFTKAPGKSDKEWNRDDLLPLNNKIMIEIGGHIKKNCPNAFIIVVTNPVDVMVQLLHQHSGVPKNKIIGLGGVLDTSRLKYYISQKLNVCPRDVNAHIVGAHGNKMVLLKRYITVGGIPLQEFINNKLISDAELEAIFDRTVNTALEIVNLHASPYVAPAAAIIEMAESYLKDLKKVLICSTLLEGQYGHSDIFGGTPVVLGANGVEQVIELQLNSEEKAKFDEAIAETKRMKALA

SMILES | growth inhibition [1] | inhibition [2] | inhibition [3] [%] | growth inhibition [4] | outcome [5] | outcome [6] | outcome [7] | outcome [8]
Cc1[nH]c(C)c(-c2ccc(Cl)cc2Cl)c(=O)c1Br | 57% (active) | 3% | -4 | 87% (active) | inactive | inactive | inactive | inactive
COc1ccc2nccc([C@@H](O)CN3CCC(NCCOc4c(C)cccc4F)CC3)c2c1 | 95% (active) | 4% | -5 | 100% (active) | inactive | inactive | inactive | inactive
COC(=O)c1cccc(CNCc2ccc(-c3ccc(-c4nc5c(C)cccc5[nH]4)cc3)cc2)c1 | 86% (active) | 17% | 3 | 102% (active) | inactive | inactive | inactive | inactive
COc1cc(-c2cc3cc(Cl)c(Cl)cc3[nH]2)ccc1C(=O)NC1CCN(Cc2ccccc2)CC1 | 101% (active) | 12% | -3 | 102% (active) | inactive | inactive | inactive | inactive
O=C(NC1CCCCN(Cc2ccccc2O)C1)c1cc(F)cc(F)c1 (stereo not given) | 52% (active) | 7% | 0 | 89% (active) | inactive | inactive | inactive | inactive
Cn1cnc(CCNC(=O)c2ccc(-c3cccc(-c4nc5ccccc5[nH]4)c3)cc2)c1 | 14% | 1% | 2 | 93% (active) | inactive | inactive | inactive | inactive
C=CCn1c(C)cc(C(=O)COc2ccc(S(=O)(=O)N3CCOCC3)cc2[N+](=O)[O-])c1C | 5% | 0% | 3 | 94% (active) | inactive | inactive | inactive | inactive
Cc1onc(-c2ccccc2)c1-c1nc(NC2CCCC(C)C2)no1 (stereo not given) | 46% | 22% | -3 | 101% (active) | inactive | inactive | inactive | inactive
Cn1ccnc1CCC(=O)Nc1ccc(Cl)cc1C(=O)Nc1ccc(Cl)cc1 | 3% | 28% | 4 | 92% (active) | inactive | inactive | inactive | inactive
N#Cc1ccc(-c2ccc(C(=O)NCCCCN3CCC(c4ccc5c(c4OCc4ccccn4)CCCC5)CC3)cc2)cc1 | 39% | 37% | 6 | 96% (active) | inactive | inactive | inactive | inactive
COc1ccc(CCNc2ccnc3cc(Cl)ccc23)cc1OC | 92% (active) | 4% | -7 | 101% (active) | inactive | inactive | inactive | inactive
NC1CCN(Cc2ccc(-c3ccc(-c4nc5ccccc5[nH]4)cc3)cc2)C1 (stereo not given) | 100% (active) | 34% | -5 | 101% (active) | inactive | inactive | inactive | inactive
CCn1c(C)c(C)c2cc(C(=O)Nc3ccon3)ccc21 | 93% (active) | 3% | -3 | 95% (active) | inactive | inactive | inactive | inactive
Cc1cc(NC(=O)Nc2ccc3nc(C)oc3c2)c2cc(Cl)ccc2n1 | 57% (active) | -10% | -2 | 100% (active) | inactive | inactive | inactive | inactive
CC(C)Cc1cn(-c2nc(-c3nc4ccccc4[nH]3)cs2)c2cc(Cl)ccc12 | 68% (active) | 9% | -3 | 99% (active) | inactive | inactive | inactive | inactive
COc1ccc2nccc([C@@H](O)CN3CCC(NC(=O)Cn4nc(-c5ccc(C(F)(F)F)cc5)ccc4=O)CC3)c2c1 | 90% (active) | 12% | -3 | 100% (active) | inactive | inactive | inactive | inactive
COc1ccccc1N1CCN(CCCCNC(=O)c2ccc(NC(=O)c3cc4ccccc4o3)cc2)CC1 | 2% | 9% | -1 | 84% (active) | inactive | inactive | inactive | inactive
N#Cc1ccc(CN2CCC(Oc3ccc(NC(=O)c4ccco4)cc3Cl)CC2)cc1 | 96% (active) | 7% | 6 | 95% (active) | inactive | inactive | inactive | inactive
COc1ccccc1NS(=O)(=O)c1cc(C(=O)Nc2ccc(N3CCOCC3)c(S(=O)(=O)Nc3ccccc3Cl)c2)ccc1Cl | 25% | -3% | -2 | 97% (active) | inactive | inactive | inactive | inactive
Cc1[nH]c(C)c(-c2ccc(OCc3cc(C(F)(F)F)cc(C(F)(F)F)c3)nc2)c(=O)c1Br | 96% (active) | 28% | -2 | 98% (active) | inactive | inactive | inactive | inactive

SMILES | growth inhibition [1] | inhibition [2] | inhibition [3] [%] | growth inhibition [4] | outcome [5] | outcome [6] | outcome [7] | outcome [8]
N#CCCN1CCN(Cc2cccc(-c3ccc(-c4nc5ccc(C(F)(F)F)cc5[nH]4)cc3)c2)CC1 | 63% (active) | 23% | 4 | 101% (active) | inactive | inactive | inactive | inactive
CC12CCC(C(=O)N(CC(O)Cn3c4ccc(Cl)cc4c4cc(Cl)ccc43)C1=O)C2(C)C (stereo not given) | 99% (active) | -1% | -5 | 100% (active) | inactive | inactive | inactive | inactive
Nc1c2c(nc3ccc(NC(=O)c4ccccc4)cc13)CCCC2 | 8% | 0% | -8 | 99% (active) | inactive | inactive | inactive | inactive
CC(C)c1sc(N2CCN(C)CC2)nc1C(=O)Nc1ccc(F)cc1C(F)(F)F | 99% (active) | 3% | 4 | 101% (active) | inactive | inactive | inactive | inactive
O=C(c1ccc(-c2cnc3[nH]cc(-c4ccc(C(=O)N5CCOCC5)cc4)c3c2)cc1)N1CCOCC1 | -3% | 19% | -4 | 91% (active) | inactive | inactive | inactive | inactive
CC(=O)N1CCC(C(=O)Nc2ccc(-c3cccc(-c4nc5ccc(C(F)(F)F)cc5[nH]4)c3)cc2)CC1 | 33% | 82% (active) | -9 | 88% (active) | inactive | inactive | inactive | inactive
Oc1ccc2[nH]cc(C3CCN(CCCNCc4ccc(-c5ccccc5)cc4)CC3)c2c1 | -1% | 22% | -4 | 101% (active) | inactive | inactive | inactive | inactive
CCC1CN2CCc3c([nH]c4ccccc34)C2CC1CC1=NCCc2c1[nH]c1ccccc21 (stereo not given) | 47% | 20% | -8 | 100% (active) | inactive | inactive | inactive | inactive
NC(N)=Nc1cccc(NC(=O)Nc2cccc(N=C(N)N)c2)c1 | 71% (active) | -7% | 7 | 87% (active) | inactive | inactive | inactive | inactive
C=Cc1c(C2CCN(CCCCNC(=O)c3ccc(-c4ccc(C#N)cc4)cc3)CC2)ccc2c1CCCC2 | 75% (active) | 75% (active) | 1 | 94% (active) | inactive | inactive | inactive | inactive
C=C(NC(=O)c1cc(C)cc(C)c1)C(=O)OC | -2% | 21% | -3 | 95% (active) | inactive | inactive | inactive | inactive
Cc1cc(NN=Cc2ccccc2F)c2cc(C(F)(F)F)ccc2n1 | 67% (active) | 5% | 2 | 102% (active) | inactive | inactive | inactive | inactive
Cc1cccc2[nH]c(-c3cccc(-c4cccc(NC(=O)c5cnccc5C(F)(F)F)c4)c3)nc12 | 47% | 7% | -11 | 98% (active) | inactive | inactive | inactive | inactive
CCOC(=O)c1ccc2nc(-c3ccc(C(=O)NC4CCN(Cc5ccccc5)CC4)s3)[nH]c2c1 | 95% (active) | 32% | -2 | 100% (active) | inactive | inactive | inactive | inactive
O=C(c1cccc(-c2cccc(-c3nc4ccccc4[nH]3)c2)c1)N1CCCCC1CN1CCC(O)C1 (stereo not given) | 56% (active) | 66% (active) | 2 | 100% (active) | inactive | inactive | inactive | inactive
O=C(NC1CCN(Cc2ccccc2)CC1)c1cccc(-c2nc3ccc(Cl)cc3[nH]2)c1 | -1% | 6% | -3 | 98% (active) | inactive | inactive | inactive | inactive
Cc1noc(-c2ccc3c(c2)CCN(CCC2CCC(NC(=O)c4cc5ccccc5[nH]4)CC2)CC3)n1 (stereo not given) | 41% | 21% | -7 | 99% (active) | inactive | inactive | inactive | inactive
Fc1ccccc1C=NNc1ccnc2ccc(C(F)(F)F)cc12 | 61% (active) | 5% | 3 | 100% (active) | inactive | inactive | inactive | inactive
Cc1cc(-c2ccc(NC(=O)c3coc4ccc(N5C[C@@H](C)N(C)[C@@H](C)C5)cc34)cc2C)cc(C)n1 | 62% (active) | 13% | -4 | 94% (active) | inactive | inactive | inactive | inactive
CC(C)(C)c1ccc(CNC(=O)c2ccc(-c3nc4ccc(Cl)cc4[nH]3)cc2)cc1 | 2% | 14% | -2 | 93% (active) | inactive | inactive | inactive | inactive
